High-throughput results from PubChem.
PAX8 reporter = lowers PAX8-driven luciferase in RMG-I cells | RMG-I TPO-luciferase reporter, SteadyGlo, 24 h | inhibition, % at 12.6 µM | 360,000 compounds, 1.2% hits | AID 652154;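 active means mean replicate inhibition at least 60% with every replicate also reaching 60%; inconclusive means only one of the two criteria is met; inactive means mean below 60% and not all replicates reaching 60%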;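 further: luciferase light reporting Pax8 driven TPO promoter activity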
EWS-Fli inh = blocks EWS/Fli oncoprotein-driven transcription; A673 NR0B1-luciferase reporter, viability-normalised; inhibition, % at 12.6 µM; 350,000 compounds, 0.67% hits; AID 651661;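 active means mean inhibition of at least 50% after viability correction, with every replicate also passing that limit; inconclusive means mean reaches 50% but only one of two replicates passes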;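 further: firefly luciferase signal divided by Alamar Blue viability fluorescence both relative to DMSO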
PGC1a acetyl inh = lowers PGC1a acetylation signal in U2OS cells | 350,000 compounds, 0.17% hits | AlphaScreen anti-acetyl-lysine; with virally co-expressed GCN5 acetyltransferase | AID 651687 | inhibition, % at 15.6 µM;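 active means every replicate shows inhibition of at least 40%; inconclusive means mean inhibition at least 40% but some replicate below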
SIRT5 block = blocks human SIRT5 desuccinylation of peptide; Q9NXA8; Purified SirT5, succinyl-peptide AMC, trypsin-coupled fluorescence; inhibition, % at 15 µM; 330,000 compounds, 1.1% hits; in the data active means inhibition above about 15%; inconclusive means no clear call, values can overlap the other calls
Target sequence (Q9NXA8 whole entry, looked up): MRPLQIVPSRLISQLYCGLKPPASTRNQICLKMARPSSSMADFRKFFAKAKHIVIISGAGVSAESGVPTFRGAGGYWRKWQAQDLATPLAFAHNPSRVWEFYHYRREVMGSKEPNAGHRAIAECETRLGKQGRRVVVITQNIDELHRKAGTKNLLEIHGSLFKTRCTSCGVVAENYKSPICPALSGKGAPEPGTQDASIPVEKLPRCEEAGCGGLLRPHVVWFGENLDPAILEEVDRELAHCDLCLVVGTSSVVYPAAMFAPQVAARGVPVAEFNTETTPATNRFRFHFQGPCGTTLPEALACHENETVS
LGR2 antag = inhibitors of bursicon-induced Drosophila LGR2 receptor cAMP signaling | HEK293 LGR2, CRE-luciferase, bursicon-stimulated, 4 h | inhibition, % at 9.99 µM | 380,000 compounds, 0.35% hits | AID 720647;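 active means drop in luminescence signal, shown as inhibition above about 50% in the replicate tests, limit read from the data, passing the limit was not always enough; inconclusive means probably only some replicates passing the limit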;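 further: agonist challenge used bursicon conditioned medium at about half maximal strength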
rRNA inh HTS = inhibitors of bacterial rRNA selective over humanized ribosomes; 350,000 compounds, 1.6% hits; AID 720706; E. coli WT GFP vs humanized-ribosome RFP mutants, fluorescence, 24 h; hits give low values; DMSO median 0, no signal -100; GFP signal change (wild-type ribosome), % (concentration not given with the values);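 active means significant combined selectivity score with lowered wild-type GFP, culture density cut under 30%, mutant RFP and density less affected; inactive means any of these conditions unmet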
Of the large screens only hits and unclear results are named; the others gave an inactive call. Only some compounds are listed: those with a hit (about 3.4% of all), similar ones and a draw of the others.

Oc1ccc(Cl)cc1C1=NCCNC(C(F)(F)C(F)F)=C1	rRNA inh HTS -22 (no result: EWS-Fli inh)
O=C(CN1CCC(c2nc3ccccc3s2)CC1)N1CCCCC1	SIRT5 block 37.5
CNC(=O)C1CC(=O)N(c2ccc(OCC(=O)NCc3ccccc3)cc2)C1 (stereo not drawn)	SIRT5 block 25
COc1ccc2c3c(n(C)c2c1)[C@@H](CO)NCC31CCN(S(=O)(=O)c2ccccc2)CC1	none (no result: PAX8 reporter, EWS-Fli inh, PGC1a acetyl inh, SIRT5 block, LGR2 antag)
O=C(C[C@H]1CC[C@H]2[C@@H](COC[C@@H](O)CN2Cc2ccc(Oc3ccccc3)cc2)O1)N1CCCCC1	PAX8 reporter 100
CCOC(=O)CC1(c2ccc(OC)c(OC)c2)C(=O)c2ccccc2C1=O	rRNA inh HTS -27
CCCN(C)C[C@H]1OCCCC[C@@H](C)Oc2ccc(NC(=O)Nc3ccc(C(F)(F)F)cc3)cc2C(=O)N([C@H](C)CO)C[C@H]1C	PAX8 reporter 82
Cc1ccc(S(=O)(=O)n2c(N)nc3ccccc32)cc1	none (no result: LGR2 antag)
COc1cc(C2NCC(c3ccc(Cl)cc3Cl)c3c2[nH]c2ccccc32)cc(OC)c1OC (stereo not drawn)	none (no result: PGC1a acetyl inh, LGR2 antag)
CN(C)c1ccc(/C=C2\N=C(C(C)(C)C)OC2=O)cc1	SIRT5 block 18
O=C(NCC1CCN(C(=O)C(=O)c2cc3ccccc3o2)CC1)c1ccc2c(c1)OCO2	none (no result: PGC1a acetyl inh, SIRT5 block)
CN1C(=O)c2cc(NS(=O)(=O)c3ccc(Cl)cc3)ccc2OC[C@@H]2O[C@H](CC(=O)N3CCc4ccccc4C3)CC[C@@H]21	PAX8 reporter 61
Cc1oc2c(CN3CCCC3)c(O)ccc2c(=O)c1-c1ccc(Br)cc1	rRNA inh HTS -28 (no result: PAX8 reporter)
CN1C(=O)c2cc(NS(=O)(=O)c3ccc(Cl)cc3)ccc2OC[C@H]2O[C@H](CC(=O)O)CC[C@H]21	none
CN1CCN(C(=O)C[C@H]2CC[C@@H](NS(=O)(=O)c3cccc(F)c3)[C@H](CO)O2)CC1	none
O=[N+]([O-])c1ccc(/C=N/n2c(CO)nc3ccccc32)s1	none (no result: EWS-Fli inh, SIRT5 block, rRNA inh HTS)
Cc1ccc(C(=O)CSc2nnc(COc3cccc4cccnc34)o2)cc1	rRNA inh HTS -31.6 (no result: PAX8 reporter, EWS-Fli inh)
COc1cc2c(cc1OC)CN(C(=O)[C@@H]1[C@H]3C(=O)O[C@H](c4ccccc4)[C@H](c4ccccc4)N3[C@H](c3ccc(OCCO)cc3)[C@@]13C(=O)Nc1ccc(C#CC4(O)CCCCCC4)cc13)CC2	none (no result: PGC1a acetyl inh, LGR2 antag, rRNA inh HTS)
C[C@H](CO)N1C[C@H](C)[C@@H](CN(C)Cc2ccccc2)Oc2cc(C3=CCCC3)ccc2S1(=O)=O	SIRT5 block 17 (no result: PAX8 reporter)
COc1ccc(NC2=Nc3cccc4cccc2c34)cc1OC	none (no result: EWS-Fli inh, SIRT5 block, LGR2 antag, rRNA inh HTS)
O=C(/C=C/c1ccco1)NC(=S)Nc1cccc(C(=O)O)c1	SIRT5 block 22 (no result: PGC1a acetyl inh)
C[C@H]1CN([C@@H](C)CO)C(=O)c2cc(NS(=O)(=O)c3ccc(F)cc3)ccc2O[C@@H]1CN(C)Cc1ccc(C(F)(F)F)cc1	none
O=C(Nc1nc2ccc(F)cc2s1)C1=COCCO1	EWS-Fli inh 69, LGR2 antag 63, rRNA inh HTS -20 (no result: PGC1a acetyl inh)
COc1cccc(C(=O)Nc2ccc3c(c2)C(=O)N(C)[C@H]2CC[C@H](CC(=O)NCc4ccccc4F)O[C@H]2CO3)c1	none (no result: SIRT5 block)
O=C(CCCN1C(=O)/C(=C\c2ccccc2)SC1=S)N1CCOCC1	rRNA inh HTS -21
O=C1C=CC2(C=C1)O[C@H](Cc1ccccc1)[C@@H](Cc1ccccc1)O2	PAX8 reporter 121, PGC1a acetyl inh inconclusive, LGR2 antag 98
Clc1ccccc1N1CCN(Cc2ccc(Br)o2)CC1	rRNA inh HTS -34.6 (no result: PGC1a acetyl inh, LGR2 antag)
CCCNC(=O)C[C@@H]1CC[C@H]2[C@H](COc3ccc(NC(=O)c4ccc(OC)cc4)cc3C(=O)N2C)O1	none (no result: SIRT5 block)
C[C@@H]1CN([C@H](C)CO)S(=O)(=O)c2ccc(C#CC3CCCCC3)cc2O[C@@H]1CN(C)Cc1cccnc1	SIRT5 block 99 (no result: PAX8 reporter)
C[C@@H]1CN([C@H](C)CO)S(=O)(=O)c2ccc(C#Cc3ccncc3)cc2O[C@H]1CN(C)S(=O)(=O)c1ccccc1	none (no result: PAX8 reporter, LGR2 antag, rRNA inh HTS)
c1ccc2oc(SCc3nc4ccccc4s3)nc2c1	none (no result: PAX8 reporter, EWS-Fli inh, SIRT5 block, LGR2 antag, rRNA inh HTS)
Cc1ccccc1-c1ccc([C@@H]2[C@@H](CO)N3C(=O)CN(C(=O)Cc4ccccn4)C[C@H]23)cc1	none
